# Source: PubChem (National Center for Advancing Translational Sciences (NCATS))
# Pf growth 96h = P. falciparum growth inhibition at 96 hours | P. falciparum luciferase reporter growth, 96 h | Potency, µM (series often up to 28.7 µM), for the others: at the highest dose activity change, negative = inhibition, hits mostly inhibitors | hit rate 6.9% among 320,000 | AID 504834; further: potency means the concentration at half of the fitted maximal effect; on the % scale 0 is the no-effect control and ±100 the full control effect
#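 Delayed-death screen, second-generation endpoint: infected erythrocytes, 2% hematocrit, 0.05% parasitemia final; 96 hours at 37 C, 5% CO2; luciferase detection reagent; luminescence decrease equals reduced growth.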
# Pf growth 48h = P. falciparum growth inhibition at 48 hours (one generation); Potency, µM (top dose mostly 28.7 µM), without a hit: top-dose activity change, negative = inhibition, most hits filed as inhibitors; hit rate 5.9% among 310,000; P. falciparum luciferase growth in erythrocytes, 48 h; further: potency means the concentration at half of the fitted maximal effect; on the % scale 0 is the no-effect control and ±100 the full control effect
#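 Cell-based growth assay: transgenic P. falciparum expressing firefly luciferase, cultured in red cells within RPMI 1640 containing 0.5% w/v Albumax, 24 mM bicarbonate and gentamycin. A drop in luciferase activity indicates inhibition.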
# HCV inh = inhibitors of hepatitis C virus infection. Huh7.5.1 HCVcc-Cre infection, luciferase reporter, 44 h. Potency, µM (series often up to 41.8 µM), for the others: top-dose activity change, negative = inhibition, actives largely listed as inhibitors. hit rate 3.4% among 340,000. AID 651820; further: potency means the concentration at half of the fitted maximal effect; on the % scale 0 is the no-effect control and ±100 the full control effect
#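 Reporter virus HCVcc-Cre (~0.5 moi) infects cells exposed to compound; seeding density 1,000 cells/well with 4 h settling beforehand. Luminescence, 15 sec read, taken 44 h post-infection following a 15 min RT substrate incubation.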
# AMA1-RON2 inh = inhibitors of Plasmodium falciparum AMA1-RON2 interaction. AlphaScreen AMA1-biotinylated RON2 peptide binding. Potency, µM (top dose mostly 58.2 µM), for inactives: at the top dose activity change, negative = inhibition, actives largely listed as inhibitors. hit rate 0.2% among 360,000. AID 720542;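 further: potency means the concentration at half of the fitted maximal effect; 0% = vehicle wells and -100% = peptide control; nearly all actives have a fitted effect of over 45% in size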
#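 AMA1 (3D7) with his tag at 25 nM final met compounds first, then biotinylated RON2 peptide at 25 nM; detection used donor plus acceptor beads, 10 µg/mL apiece, read by AlphaScreen after 30 min at room temperature.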
# NS1 inh = blocks influenza NS1 protein function. Potency, µM (doses to about 46.1 µM), for the others: at the top dose activity, positive = more growth. hit rate 0.4% among 270,000. AID 2326; calls by dose curve; further: potency means the concentration at half of the fitted maximal effect; actives are rising curves; nearly all actives have a fitted effect of over 50% in size
#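 OD600 was taken as the measure of yeast growth restored by compound in an NS1-expressing S. cerevisiae strain. Cells had been washed out of glucose medium and diluted 1:100 into galactose -URA medium, pH 6.0.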
# SARS PLpro yeast = SARS-CoV PLP inhibition in yeast | Potency, µM (highest dose often 32.9 µM), for inactives: at the top dose activity, positive = growth rescue, most hits filed as activators | hit rate 0.19% among 330,000 | S. cerevisiae expressing SARS-CoV PLpro, growth rescue; calls by dose curve; further: potency means the concentration at half of the fitted maximal effect; 0% is about no effect; nearly all actives have a fitted effect of over 55% in size
# Flu NS1 inh = validation of influenza NS1 protein function inhibitors; shares compounds with NS1 inh; influenza NS1 function cell assay, 15-point titration; activity change, negative = inhibition, % at 32.9 µM; 1,400 tested, under 10 active; AID 492980; calls by dose curve; further: 0% is about no effect
# Active calls of the source: *; ? = inconclusive; . = not tested or not shown; [ ] = remark or other dose. An excerpt weighted towards active compounds, which were near 12% of everything screened. Unless noted, the call rests on the fitted dose curve; in most records, active means well fitted curve in the direction sought with a large enough effect; inconclusive means small, poorly fitted or top-dose-only effect, or another doubt; inactive means no such curve, though single readings can be large; an effect the other way counts as inactive or inconclusive.
SMILES,Pf growth 96h,Pf growth 48h,HCV inh,AMA1-RON2 inh,NS1 inh,SARS PLpro yeast,Flu NS1 inh
COCCn1nnnc1C(c1ccccc1)N1CCN(Cc2ccc3c(c2)OCO3)CC1 (stereo unspecified),62%,6%,-2%,-6%,4.5µM*,0%,-4
COc1ccccc1C(=O)NCCC(=O)N1CCCCCCC1,6%,?,28%,20%,.,-2%,.
Cn1c(=O)[nH]c(=O)c2c1nc(Br)n2CC(O)COc1ccccc1 (stereo unspecified),-6%,.,-5%,12%,7.1µM*,18%,-2
Cn1cccc1C(=O)NC(=O)COC(=O)c1ccc(O)cc1,-4%,.,15%,-6%,10µM*,4%,-22
CC1=C(C(=O)N2CCCC(N3CCN(c4ccccc4C)CC3)C2)OCCO1 (stereo unspecified),?,4%,-12%,-10%,2.5µM*,17%,1
O=C(CN1C(=O)NC2(CCCCCC2)C1=O)Nc1ccc2c(c1)CCC2,12%,11%,-11%,-5%,4%,-5%,.
CNS(=O)(=O)c1ccc(C)cc1,115%,.,36%,-10%,?,0%,13
C[C@@H](CNC(N)=O)NC(N)=O,.,.,.,.,6%,.,.
COc1ccc(/C=N/NC(=O)c2cccnc2)cc1CSc1ccccn1,-6%,13%,-12%,0%,-10%,3%,.
COc1ccccc1NC(=O)Cn1c(CN2CCCCC2)nc2ccccc2c1=O,65%,-25%,-3%,4%,4%,-17%,.
CCn1c(N2CCN(CC(=O)c3c(C)n(C)c4ccc(OC)cc34)CC2)nc2c1c(=O)[nH]c(=O)n2C,10µM*,?,?,-12%,11µM*,-1%,-37
COC(=O)c1c(NC(=O)CN2C(=O)c3ccccc3C2=O)sc(Cc2ccc3c(c2)OCO3)c1C,-9%,11%,-3%[8.37 µM],5%,10µM*,3%,-37
CC1CCC(C(C)C)C(OC(=O)CSc2nc(N)cc(=O)[nH]2)C1 (stereo unspecified),-18%,-9%,?,-8%,8.9µM*,-4%,3
COc1ccccc1NCC(=O)N/N=C/c1cccnc1,?,0%,.,51%,3.2µM*,0%,32
COc1cccc(NC(=O)CN(C)S(=O)(=O)c2ccc3[nH]c(=O)oc3c2)c1,23%,-1%,14%,-2%,10%,2%,.
CC1=NN=C(c2ccc(N)cc2)c2cc3c(cc2C1)OCO3,?,12µM*,-26%,-7%,35µM*,.,11
O=C(NCCO)c1cc(-c2cc(C(=O)NCCO)c3ccccc3n2)nc2ccccc12,7%,38%,38%,-5%,5%,-3%,.
CC(=O)Oc1cc2oc(=O)cc(C)c2cc1Cl,21%,19%,13%,5%,-34%,0%,.
O=C(NNc1nc2cc3c(cc2s1)OCO3)c1ccc(F)cc1,?,46%,-5%[8.37 µM],95%,?,-11%,-10
COc1ccc(S(=O)(=O)/N=C2/NC(=O)/C(=C/c3ccco3)S2)cc1,32%,-8%,-4%,-13%,-2%,-31%,.
CCOC(=O)C(C)Oc1c(Br)cc(C2NC(=O)NC(C)=C2C(C)=O)cc1OCC (stereo unspecified),?,.,4%,2%,8%,16%,.
O=C(NC1CCCCC1)N1CCCC(CNS(=O)(=O)Cc2ccccc2)C1 (stereo unspecified),?,13%,-4%,7%,1%,-1%,.
CCOC(=O)N1CCN(S(=O)(=O)c2ccc(C(=O)Nc3sc4c(c3C(N)=O)CCN(CC)C4)cc2)CC1,-10%,?,-6%,-7%,-6%,.,.
O=C(NCC(c1ccco1)N1CCN(c2ccc(F)cc2)CC1)c1cccs1 (stereo unspecified),?,-9%,-25%,-16%,.,3%,.
COc1ccccc1-n1c(SCC(=O)Nc2cccc(C(=O)O)c2)nnc1-c1ccccc1C,52%,-12%,13%,-4%,13µM*,17%,30
SMILES,Pf growth 96h,Pf growth 48h,HCV inh,AMA1-RON2 inh,NS1 inh,SARS PLpro yeast,Flu NS1 inh
O=C(COc1ccccc1Cl)NCCCNC(=O)c1cnccn1,0%,-27%,26%,5%,3%,-1%,.
O=C(OCCN=C1NS(=O)(=O)c2ccccc21)c1cccnc1,79%,-22%,20%,12%,?,10%,-4
NC(=O)c1ccc(NC(=O)COC(=O)CC2Sc3ccccc3NC2=O)cc1 (stereo unspecified),9%,71%,15%,-6%,.,0%,.
Nc1cc(=O)[nH]n1C1CCN(c2ccccc2)CC1,-21%,2%,-19%,-18%,14µM*,18%,27
CCCc1cc(=O)[nH]c(SCC(=O)CSc2nc(CCC)cc(=O)[nH]2)n1,-20%,5%,8%,86%,8.9µM*,3%,30
Cc1ccc(C(O)Cn2cc([N+](=O)[O-])nc2C)cc1 (stereo unspecified),-1%,2.6µM*,4%,0%,?,0%,8
Nc1c(/C=C2/C=CC(=O)C(O)=C2)c(=O)nc2sc(CC(=O)N3CCCCC3)nn12,-5%,-8%,9%,6%,14µM*,11µM*,-11
COc1ccc(C2c3c(ccc4ccccc34)Oc3ncn4nc(CO/N=C/c5ccccc5)nc4c32)cc1 (stereo unspecified),.,4%,-5%,-8%,8%,10%,.
Cc1cccc(NC(=O)C2CCCN(c3nc(C)cc(C)n3)C2)c1 (stereo unspecified),10%,-1%,-1%,1%,8.9µM*,-1%,1
Oc1ccccc1Nc1ccccn1,?,?,?,7%,?,-3%,1
COc1cc(C(=S)N2CCCC2)cc(OC)c1O,19%,.,6%,-6%,4µM*,15%,6
COCCN(C(=S)Nc1ccc(C)cc1)C(C)c1cccnc1 (stereo unspecified),-15%,?,1%,2%,.,0%,.
CCCCCC(=O)Nc1ccccc1N1CCOCC1,23%,-4%,9%,3%,-3%,7%,.
CCOc1ccc(C2=Nc3ccc(Br)cc3C(c3ccc(N4CCOCC4)cc3)=NN2)cc1,?,10µM*,2%,8%,?,-5%,-7
CCCCc1nc2sc3c(=O)n(N)cnc3c2c2c1CCC2,-2%[5.75 µM],0%,4%,4%,-3%,-1%,.
CCCNC(=O)C1(C)CCN(C(=O)c2ccc3snnc3c2)C1 (stereo unspecified),.,.,.,12%,.,.,.
Cc1ccc2c(CC(=O)Nc3cccc(S(=O)(=O)N4CCOCC4)c3)coc2c1,?,?,?,-7%,.,0%,.
CCCCOc1ccccc1NC(=O)c1ccc(=O)[nH]c1,-1%,5%,-13%,-12%,?,-3%,1
